Source: PubChem BioAssay (NCI)
Several values for one entry are separate records, joined by “and”; a condition that tells them apart may be missing. Equal entries are not always repeated. This is part of a sample that, as a whole, favours compounds with a hit. Of some 83,000 tested, about 20% had one in any assay.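 Single-concentration screen, 48 h exposure, 96-well plates. Endpoint: percent growth. Below 10 = active.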 Activity calls are given as the source filed them.

Columns and labels:
Test in all cases: NCI-60 one-dose screen, 48 h (100 = growth as untreated, 0 = no growth, -100 = all killed)
Settings in all cases: 10 µM unless noted
[1] = system: SK-MEL-2 melanoma
[2] = system: EKVX NSCLC
[3] = system: SN12C renal
[4] = system: UO-31 renal
[5] = system: TK-10 renal
[6] = system: ACHN renal
[7] = system: CAKI-1 renal
[8] = system: A498 renal
[9] = system: CCRF-CEM leukemia
[10] = system: MOLT-4 leukemia
[11] = system: SR leukemia
[12] = system: RPMI-8226 leukemia
[13] = system: OVCAR-8 ovarian
[14] = system: OVCAR-5 ovarian
[15] = system: OVCAR-4 ovarian
[16] = system: SK-OV-3 ovarian
[17] = system: IGROV1 ovarian
[18] = system: OVCAR-3 ovarian
[19] = system: HS 578T breast
[20] = system: NCI/ADR-RES ovarian

Measured: growth

Cc1ccccc1SSc1ccccc1C
active: [6] 0.0765%
inactive: [1] 24.3% | [2] 114% | [3] 84.9% | [4] 78.4% | [5] 85.5% | [7] 60.5% | [8] 96.2% | [9] 79% | [10] 83.9% | [11] 65.4% | [12] 98.5% | [13] 84.1% | [14] 75.5% | [15] 94.5% | [16] 96.9% | [17] 84.6% | [18] 120% | [19] 97.7% | [20] 86.4%

CCCCCCCCCCCCCCCCCCn1cc(COc2ccc(C=O)cc2)nn1
inactive: [1] 96.4% | [2] 90.1% | [3] 97.5% | [4] 93% | [5] 99.9% | [6] 104% | [7] 104% | [8] 105% | [9] 103% | [10] 92.4% | [11] 85.6% | [12] 95.3% | [13] 102% | [14] 120% | [15] 103% | [16] 91.3% | [17] 103% | [18] 96.8% | [19] 110% | [20] 96.4%

O=C1Nc2ccccc2/C1=C/c1cccn1CCCCCn1c2ccccc2c(=O)c2ccccc21
inactive: [1] 84% | [2] 71.8% | [3] 97.1% | [4] 49.3% | [5] 93.8% | [6] 55.1% | [7] 65.9% | [8] 108% | [9] 44.9% | [10] 46% | [11] 76.1% | [12] 22.1% | [13] 45.6% | [14] 82.6% | [15] 57.1% | [16] 90.4% | [17] 73% | [18] 70.9% | [19] 90.5% | [20] 60.9%

Clc1cccc(Nc2ncnc3ccc(-c4cncc(-n5cnnn5)c4)cc23)c1
active: [5] 7.65% | [8] -7.13% | [16] -4.88%
inactive: [1] 106% | [2] 26.6% | [3] 75% | [4] 32.1% | [6] 28.9% | [7] 24.3% | [9] 75.2% | [10] 58.9% | [11] 71.2% | [12] 35.5% | [13] 75.1% | [14] 65.2% | [15] 90.2% | [17] 26.1% | [18] 66.1% | [19] 67.2% | [20] 76.4%

OB(O)c1ccsc1-c1nc2ccc3[nH]ncc3c2c2c1CCCC2
inactive: [1] 55.9% | [2] 34.7% | [3] 56.4% | [4] 38.3% | [5] 48.7% | [6] 23.3% | [7] 13.7% | [9] 56.2% | [10] 58.5% | [11] 14.1% | [12] 60.3% | [13] 66.2% | [14] 92.1% | [15] 72.3% | [16] 15.3% | [17] 32.6% | [18] 85.2% | [19] 32.9% | [20] 75.6%
active: [8] -2.71%

Nc1ccccc1SC(CC(=O)c1ccccc1)c1ccc([N+](=O)[O-])cc1 (stereo not given)
inactive: [1] 137% and 87.4% | [2] 97.1% | [3] 94% and 92.5% | [4] 55.1% and 39.2% | [5] 118% and 109% | [6] 99.8% and 93.6% | [7] 70.2% and 91.7% | [8] 94.6% and 99.5% | [9] 69.2% and 51.9% | [10] 82.3% and 61.6% | [13] 95.5% and 95.8% | [14] 118% and 114% | [15] 93.8% and 87.8% | [16] 108% and 95% | [17] 117% and 76.1% | [18] 105% and 63.8% | [19] 103% and 105% | [20] 98.2% and 91.9%
13.4% (inactive) and 2.29% (active): [11]
active: [12] -1.33% and -0.234%

COc1ccc(C/C(C)=C(/c2ccc(OCCN3CCCC3)cc2)c2ccc(OC(=O)NCc3ccccc3)cc2)cc1
active: [11] -22.6%
inactive: [1] 104% | [2] 87.5% | [3] 91.9% | [4] 59.9% | [5] 92.8% | [6] 89.7% | [7] 97.7% | [8] 107% | [9] 47.3% | [10] 40% | [12] 66.7% | [13] 89.4% | [14] 81% | [15] 81.6% | [16] 104% | [17] 101% | [18] 89.8% | [19] 81.1% | [20] 97.1%

CC(Sc1ccccc1)C(=O)O (stereo not given)
inactive: [1] 116% | [2] 94.2% | [3] 103% | [4] 94.9% | [5] 102% | [6] 104% | [7] 76.5% | [8] 88.7% | [9] 93.9% | [10] 141% | [11] 153% | [12] 117% | [13] 99.5% | [14] 106% | [15] 102% | [16] 97.3% | [17] 81.4% | [18] 106% | [19] 115% | [20] 111%

O=C(N=Nc1c(O)[nH]c2ccccc12)Nc1ccc(Br)cc1
active: [9] -43.8%
inactive: [1] 93.5% | [2] 86.6% | [3] 99.3% | [4] 66.8% | [5] 90% | [6] 83.7% | [7] 76.3% | [8] 72% | [10] 90.2% | [11] 76.7% | [12] 66.9% | [13] 98.9% | [14] 81.4% | [15] 102% | [16] 97% | [17] 85.2% | [18] 97.4% | [19] 87.4% | [20] 97.2%

N#CC(Cc1cccc2ccccc12)c1cc2ccccc2[nH]1 (stereo not given)
active: [9] -47%
inactive: [1] 113% | [2] 94.1% | [3] 90.2% | [4] 51.9% | [5] 108% | [6] 95.2% | [7] 73.7% | [8] 112% | [10] 78.2% | [11] 99.2% | [12] 72.3% | [13] 87.7% | [14] 89% | [15] 95.1% | [16] 84.1% | [17] 86.4% | [18] 89.7% | [19] 89.7% | [20] 87.2%

CCCCSc1ccc2nc(-c3ccc(OCCCN=C(N)N)cc3)cn2c1
inactive: [1] 48.4% | [2] 95.6% | [3] 88.3% | [4] 76.6% | [5] 110% | [6] 89.2% | [7] 62.3% | [8] 89.4% | [9] 53.4% | [10] 53.1% | [11] 85.8% | [13] 90.9% | [14] 73% | [15] 96.8% | [16] 111% | [17] 52.3% | [18] 30.8% | [19] 35.5% | [20] 104%
active: [12] -27.2%

CCN1C(=O)/C(=c2\sc3n(c2=O)C2C(NN=3)N(CC)C(=O)N2CC)c2ccccc21 (stereo not given)
inactive: [1] 60.1% | [2] 65% | [3] 29.1% | [4] 51.2% | [5] 76.6% | [6] 38.5% | [7] 45.7% | [9] 25.7% | [10] 26.6% | [11] 15.3% | [12] 50.8% | [13] 31.8% | [14] 54.2% | [15] 49.5% | [16] 54.5% | [17] 29% | [19] 24.4%
active: [8] -25.4% | [18] -19% | [20] 5.59%

Cc1c(CC(=O)OCCO)cc(-c2ccc(Cl)cc2)n1-c1ccccc1
inactive: [1] 103% | [2] 95.5% | [3] 92.4% | [4] 75.5% | [5] 115% | [6] 100% | [7] 87.6% | [8] 87.9% | [9] 99% | [10] 91.4% | [11] 91.2% | [12] 72.1% | [13] 92.4% | [14] 99.6% | [15] 68.9% | [16] 110% | [17] 104% | [18] 108% | [19] 106% | [20] 99.5%

Cc1ccc(/C=C2\COc3ccc(O)c(O)c3C2=O)cc1
active: [3] -77.6% | [4] -97.3% | [5] 8.12% | [6] -77.6% | [7] -27.6% | [8] 6.45% | [9] 3.17% | [10] 1.48% | [12] -12.6% | [13] 4.95% | [14] -22.1% | [17] -37.4% | [18] -21.3% | [20] 3.13%
inactive: [1] 48.8% | [2] 28.2% | [11] 18% | [15] 15.7% | [16] 50% | [19] 20.5%
